# Reference: PubChem BioAssay AID463173 (ICCB-Longwood Screening Facility, Harvard Medical School, 2010)
# The campaign covered roughly 52,000 compounds. About 1,700 (3.3%) were called active. Rule as the data show it: active = survival mostly below about 52% (no sharp cut-off); inactive = mostly above about 56%. Many of the other results were omitted from the sample, so actives are more common in it than they were.
# System: Wild type
# Assay: growth inhibition of S. aureus wild type versus tarO mutant, primary screen, teichoic acid synthesis inhibitors, RN4220, OD600 (AID 463173)
# Conditions: S. aureus RN4220 wild type/DeltatarO growth, OD600, 18 h, stronger effect = lower value, screened at 18.75 µg/mL (by protocol)
row,SMILES,survival
1,CCCCN(c1ccccc1)c1ncnc2c1cnn2-c1cccc(C)c1,68% (inactive)
2,COc1ccc(N2CCN(CC(O)COc3c(OC)cccc3OC)CC2)cc1 (stereo not drawn),81% (inactive)
3,Cc1ccc2c(=O)c(C(=O)c3ccccc3)cn(CC(=O)Nc3ccccc3C)c2n1,65% (inactive)
4,Cc1ccccc1NC(=O)CSc1nc(-c2ccc(F)cc2)nc2c1Cc1ccccc1O2,77% (inactive)
5,O=C(O)c1ccc(-c2ccc(/C=N/N3C(=O)C4C(C3=O)C3C=CC4C34CC4)o2)cc1 (stereo not drawn),110% (inactive)
6,COc1ccc(NC(=O)N(C(C)C)C2CCN(C(C)=O)CC2)c(OC)c1,-4% (active)
7,COc1cccc(Cn2c(=O)cc(C)c3c(C)nn(C)c32)c1,85% (inactive)
8,O=C(NCCCO)C(=O)NCC(c1ccc2c(c1)OCO2)N1CCOCC1 (stereo not drawn),10% (active)
9,O=C(CSc1nc(-c2ccccc2)no1)N1CCN(c2ccc(F)cc2)CC1,91% (inactive)
10,O=C1C2=C(Nc3ccccc3SC2c2ccccc2C(F)(F)F)c2ccccc21 (stereo not drawn),11% (active)
11,CCc1nccn1S(=O)(=O)c1cc(Br)ccc1Br,69% (inactive)
12,Cc1ccc2nc(NN)nc(-c3ccccc3)c2c1,100% (inactive)
13,CCNc1cc(N2CCN(C3CCCCC3)CC2)c2noc3c2c1C(=O)c1ccccc1-3,84% (inactive)
14,CCSc1oc(-c2ccco2)nc1S(=O)(=O)c1ccc(Br)cc1,65% (inactive)
15,CCc1ccccc1NC(=O)CN1CCC(NC(=O)NC2CCCCC2)CC1,102% (inactive)
16,Cc1ccc(CNS(=O)(=O)c2ccc3c(c2)CC(C)N3C(=O)C2CCC2)cc1 (stereo not drawn),97% (inactive)
17,COc1cccc(C(=O)N(Cc2ccco2)c2ccccn2)c1,103% (inactive)
18,O=C(CCC1N=C2c3ccccc3N=C(SCc3ccccc3Cl)N2C1=O)N1CCN(c2ccccc2)CC1 (stereo not drawn),65% (inactive)
19,CCc1cccc(NC(=O)CSc2ncc3c(n2)-c2cc(Cl)ccc2N(C)S3(=O)=O)c1,65% (inactive)
20,Cc1coc2c(C)c3oc(=O)c(CC(=O)NCCc4ccc(Cl)cc4)c(C)c3cc12,99% (inactive)
21,CCOC(=O)c1cccc(Nc2cc(-c3ccccc3)ncn2)c1,40% (inactive)
22,CCOC(=O)c1c(NC(=O)c2ccccc2C)sc2c1CCCC2,-8% (active)
23,CCOc1ccc(CCNC(=O)c2cc3cc4cc(OC)ccc4nc3s2)cc1OCC,117% (inactive)
24,CSc1nc2sc3c(c2c(=O)n1-c1ccccc1)CCC(C(C)(C)C)C3 (stereo not drawn),12% (active)
25,CCc1ccc(CNC(=O)c2cc(=O)[nH]c3ccc(S(=O)(=O)N4CCCCC4)cc23)cc1,91% (inactive)

row,SMILES,survival
1,O=C(Cc1ccccc1)Nc1cccnc1,116% (inactive)
2,CCOc1ccccc1NC(=O)Cn1c(=O)ccc2cc(S(=O)(=O)N3CCC(C)CC3)ccc21,65% (inactive)
3,CC(C)(C)OC(=O)N1CCC(c2c(C(=O)NCc3ccccn3)cnn2-c2ccccc2)CC1,73% (inactive)
4,COc1ccc(NC(=O)CS(=O)CC(=O)Nc2cc(OC)ccc2OC)cc1 (stereo not drawn),107% (inactive)
5,COc1ccc(CCNC(=O)c2c[nH]n3c(=O)c(Cc4ccccc4Cl)c(C)nc23)cc1OC,0% (active)
6,CC1CCCC(C)N1C(=O)c1ccccc1N (stereo not drawn),108% (inactive)
7,CCC(=O)N1CCc2cc(Br)cc(S(=O)(=O)N3CCC(C(=O)Nc4ccccc4F)CC3)c21,80% (inactive)
8,Cc1ccccc1OCCn1c(CCNC(=O)C(C)(C)C)nc2ccccc21,75% (inactive)
9,C#CCn1c(O)c(N=NC(=O)c2ccncc2)c2cc(Br)ccc21,110% (inactive)
10,Cc1ccc(C(=O)N2CCC(C(N)=O)CC2)cc1NC(=O)c1nsc2ccccc12,72% (inactive)
11,O=C(Nc1ccc(F)cc1F)c1cc(CN2CCOCC2)on1,69% (inactive)
12,Oc1ccc(NCc2ccccc2OCc2ccc(Cl)cc2)cc1,72% (inactive)
13,CC(C)Oc1ccccc1-c1nc(SCC(=O)c2ccc(F)cc2)n[nH]1,-5% (active)
14,CC1CCN(C(=O)Cn2c(=O)n(CC3CCC(C(=O)NC(C)C)CC3)c(=O)c3sccc32)CC1 (stereo not drawn),78% (inactive)
15,COc1ccc(NC(=O)CSc2nc3ccccc3nc2N2CCC(C)CC2)cc1,45% (inactive)
16,CCCNC(=O)CN1CCN(c2ccc(NC(=O)c3ccc(OC)cc3)cc2C(=O)O)CC1,87% (inactive)
17,Cc1ccc2c(c1)c1c3n2CCN(C(=O)c2cccc(C(F)(F)F)c2)C3CCC1 (stereo not drawn),5% (active)
18,Cc1cccc(CN2CCC(CNC(=O)c3c(C)oc4ncnc(N5CCCCC5)c34)CC2)c1,98% (inactive)
19,CCc1ccccc1NC(=O)COC(=O)c1cn(CC)c2nc(C)ccc2c1=O,83% (inactive)
20,COc1cc2nc(SCc3ccc(Cl)cc3)n3nc(CCn4nc(C)cc4C)nc3c2cc1OC,71% (inactive)
21,COC(=O)CCN(c1ccccc1)S(=O)(=O)c1cc(-c2cc(C)no2)ccc1OC,90% (inactive)
22,O=C(Nc1ccc(O)c(-c2nc3ccccc3o2)c1)c1ccc(Br)cc1,88% (inactive)
23,COC(=O)c1ccc(NC(=O)CSc2nc(=O)n(Cc3ccco3)c3c2CCC3)cc1,126% (inactive)
24,CC(=O)c1cccc(NC(=O)Cn2c(SCC(=O)Nc3ccc(F)cc3)nc3ccccc32)c1,-3% (active)
25,O=C(Nc1ccccc1)c1cn(-c2ccccc2)nc1-c1ccccc1,86% (inactive)

row,SMILES,survival
1,NNC(=O)CCC(=O)Nc1ccccc1,112% (inactive)
2,Cc1ccc2c(c1)-c1nc(-c3ccccc3)cc(-c3ccccc3)c1CO2,79% (inactive)
3,Cc1cccc(NC(=O)CN2C(=O)COc3ccc(S(=O)(=O)N4CCC(C)CC4)cc32)c1C,101% (inactive)
4,CCN(CCCNC(=O)Cn1ncc2c([nH]c3ccc(C)cc32)c1=O)Cc1ccccc1,55% (inactive)
5,COc1ccc(OC)c(-c2cc(C(=O)Nc3ccc(C)c(C)c3)no2)c1,-9% (active)
6,Cc1ccc(C)c(N2CCN(C(=O)NC3CCCCC3)CC2)c1,103% (inactive)
7,Cc1ccc(-c2noc(CCC(=O)N(C)c3ccccc3F)n2)cc1,4% (active)
8,Nc1nn(-c2ccccc2)nc1C(=O)OCc1c(F)cccc1Cl,61% (inactive)
9,CCOc1ccc(C(=O)Nc2ccc(C(=O)OCc3cc(=O)n4c(C)csc4n3)cc2)cc1,85% (inactive)
10,CN(C)S(=O)(=O)c1ccc(S(=O)(=O)N2CCC(c3nc4c(nnn4Cc4cccc(F)c4)c(=O)[nH]3)CC2)cc1,113% (inactive)
11,O=S(=O)(Cc1ccccc1)N1CCC(c2nc(-c3cccs3)no2)CC1,110% (inactive)
12,O=C1CC(CSc2nnnn2-c2ccccc2)=NN1,128% (inactive)
13,CCc1ccc(CNC(=O)c2ccc3c(c2)nc2n3CCC(C)C2)cc1 (stereo not drawn),127% (inactive)
14,COc1ccccc1-c1ncnn1-c1sc2c(c1C#N)CCCCC2,1% (active)
15,COc1cc(NS(=O)(=O)c2ccc3[nH]c4c(c3c2)CCCCCC4)cc(OC)c1,57% (inactive)
16,CCn1c2ccccc2c2cc(CN3CCN(Cc4ccccc4C)CC3)ccc21,-1% (active)
17,O=S(=O)(c1ccc(Br)cc1)N1CCn2cccc2C1c1ccc(Br)cc1 (stereo not drawn),65% (inactive)
18,CCOC(=O)c1cnc2nc(NCc3cccc(Br)c3)[nH]n2c1=O,98% (inactive)
19,Cc1ccc(NC(=O)[C@H](Cc2ccccc2)N2Cc3ccccc3C2=O)cc1F,78% (inactive)
20,CCc1nnc2c3ccccc3nc(N3CCN(c4cc(Cl)ccc4C)CC3)n12,126% (inactive)
21,O=S(=O)(c1ccc(Cl)cc1)c1nc(-c2ccco2)oc1SCc1ccc(F)cc1,73% (inactive)
22,CCC(=O)C1=C(c2cccc([N+](=O)[O-])c2)N(C(=O)CC)n2c(nnc2-c2ccccc2)S1,0% (active)
23,O=C(Nc1ccc(F)cc1)c1ccc(CN2CC(=O)N3CCCCC3C2=O)cc1 (stereo not drawn),-6% (active)
24,Cc1ccc(Cl)cc1NC(=O)C1CCN(c2nnc(C)c3c(C)n(-c4ccccc4)nc23)CC1,71% (inactive)
25,COc1cccc(NC(=O)N(Cc2nc3ccccc3c(=O)[nH]2)C2CCCCC2)c1,122% (inactive)

row,SMILES,survival
1,CCCN(CCC)CC(O)Cn1cc(/C=C/C(=O)c2ccc(OC)cc2)c2ccccc21 (stereo not drawn),1% (active)
2,Cc1ccccc1-c1nc(CN2CCC(C(=O)NCc3ccccc3Cl)CC2)c(C)o1,85% (inactive)
3,CCCCCSc1nnc(-c2ccc(Br)cc2)o1,-1% (active)
4,Cc1ccccc1Nc1c(-c2ccc(Cl)s2)nc2cccc(C)n12,80% (inactive)
5,CCOC(=O)c1noc2ncn(CC(=O)Nc3ccc(C)c(F)c3)c(=O)c12,72% (inactive)
6,COc1ccc(-n2ccnc(NCc3ccccc3Cl)c2=O)cc1OC,71% (inactive)
7,CN1CCN(CC(=O)Nc2ccc(C(=O)NCC3CCCO3)cc2)CC1 (stereo not drawn),108% (inactive)
8,CC(=O)c1ccc(N2CCN(C(=O)CCn3cnc4onc(-c5ccc(F)cc5)c4c3=O)CC2)cc1,-6% (active)
9,CC(C)Cc1nn2c(=O)cc(COC(=O)c3ccc(NC(=O)c4cccs4)cc3)nc2s1,127% (inactive)
10,Cc1cc(C)cc(Nc2nc3cc(Cl)c(Cl)cc3nc2-n2nc(C)cc2C)c1,81% (inactive)
11,Cc1cc(C)c2nc(NC(=O)c3ccc(S(=O)(=O)N4CCC(C)CC4)cc3)sc2c1,79% (inactive)
12,O=C(NC1CCCCC1)c1ccco1,102% (inactive)
13,CCOc1ccccc1NS(=O)(=O)c1c(C(=O)OC)sc2cccc(F)c12,-3% (active)
14,CCc1nc2c(cnn2-c2ccc(C)cc2)c(=O)n1-c1ccc(C)cc1,18% (active)
15,CCc1ccc(NC(=O)N(Cc2c[nH]c3ccccc23)C2CCCCCC2)cc1,127% (inactive)
16,CCc1cccc(NC(=O)CN(C)S(=O)(=O)c2ccc3c(c2)CCCN3C(C)=O)c1,83% (inactive)
17,C/C(=N\NC(=O)COc1ccccc1)C1C(=O)c2ccccc2C1=O,107% (inactive)
18,O=C(NCCc1ccc(Cl)cc1)c1ccc(CS(=O)Cc2ccccc2Cl)o1 (stereo not drawn),62% (inactive)
19,COC(=O)c1ccc(OC)c(Cn2c(=O)n(-c3ccc(C)cc3)c(=O)c3c2cnn3C)c1,76% (inactive)
20,COc1ccc(NC(=O)CC2C(=O)N(c3ccccc3)C(=O)N2C2CCCCC2)cc1 (stereo not drawn),70% (inactive)
21,Cc1ccc(Cl)c2sc(N3CCN(C(=O)C4CC4)CC3)nc12,76% (inactive)
22,CCCCn1c(SCc2ccccc2C#N)nc2c(sc3ccccc32)c1=O,14% (active)
23,COC(=O)c1ccc(Cn2c(SCC(=O)N(C)c3ccccc3)nc3ccccc32)cc1,75% (inactive)
